Assay results: PubChem BioAssay
Where “and” joins values, the source holds several entries; their conditions need not be identical. Equal entries are not always repeated. Calls of active or inactive are those of the source.

How the values were obtained:
[1] = optical density shifts of acrAB sulA E. coli – strain DRC41, OD650, 48 h, E. coli filamentation inducer project, primary screen (AID 1152); details: higher = more signal, called active from +8 up or from −8 down;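 note: E. coli MC1000 strain DRC41 lacking acrAB efflux pump and sulA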
[2] = probe aLefty1 binding on compound microarray – biochemical, small-molecule microarray, 635/667 nm fluorescence, primary screen (AID 1153); details: higher = more signal;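 note: score merges spot fluorescence with signal-to-noise ratio from the scanned slide images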
[3] = plasmodial surface anion channel blockers, osmotic lysis – cell-based, P. falciparum Indochina, OD700, 1 h, primary screen (AID 1154); details: P. falciparum Indochina infected RBC osmotic lysis, higher = more signal, called active from +8 up or from −8 down
[4] = plasmodial surface anion channel blockers, osmotic lysis – cell-based, P. falciparum Indochina, OD700, 2 h, primary screen (AID 1155);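 note: lysis reports solute entry through the parasite surface anion channel PSAC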; details: P. falciparum Indochina infected erythrocytes, higher = more signal, called active from +8 up or from −8 down
[5] = changes in parasitized red cell lysis, either direction – P. falciparum Indochina, OD700, 3 h, PSAC antagonist project, primary screen (AID 1156); details: P. falciparum-infected erythrocytes, osmotic lysis, higher = more signal, called active from +8 up or from −8 down
[6] = plasmodial surface anion channel blockers, osmotic lysis – cell-based, P. falciparum Indochina, OD700, 18 h, primary screen (AID 1157); details: P. falciparum Indochina infected erythrocytes, osmotic lysis OD700, 18 h; higher = more signal, called active from +8 up or from −8 down
[7] = S6 kinase pathway phospho-S6 level changes – cell-based, A549, cytoblot, luminescence, serum-stimulated, primary screen (AID 1158); details: 5 h, higher = more signal;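 note: serum-stimulated A549 lung adenocarcinoma cells; signal is phosphorylated S6 detected by cytoblot immunostaining with HRP secondary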
[8] = target: NADPH oxidase 2 (Homo sapiens) (UniProt P04839); assay: compounds shifting NOX2 Amplex Red fluorescence – cell-based, HEK293-NOX2, PMA-stimulated, NOX inhibitor project, primary screen (AID 1159); details: 45 min, higher = more signal, called active from +8 up or from −8 down; note: test concentration not given here
Chain of NADPH oxidase 2 (Homo sapiens) (P04839 whole entry, looked up): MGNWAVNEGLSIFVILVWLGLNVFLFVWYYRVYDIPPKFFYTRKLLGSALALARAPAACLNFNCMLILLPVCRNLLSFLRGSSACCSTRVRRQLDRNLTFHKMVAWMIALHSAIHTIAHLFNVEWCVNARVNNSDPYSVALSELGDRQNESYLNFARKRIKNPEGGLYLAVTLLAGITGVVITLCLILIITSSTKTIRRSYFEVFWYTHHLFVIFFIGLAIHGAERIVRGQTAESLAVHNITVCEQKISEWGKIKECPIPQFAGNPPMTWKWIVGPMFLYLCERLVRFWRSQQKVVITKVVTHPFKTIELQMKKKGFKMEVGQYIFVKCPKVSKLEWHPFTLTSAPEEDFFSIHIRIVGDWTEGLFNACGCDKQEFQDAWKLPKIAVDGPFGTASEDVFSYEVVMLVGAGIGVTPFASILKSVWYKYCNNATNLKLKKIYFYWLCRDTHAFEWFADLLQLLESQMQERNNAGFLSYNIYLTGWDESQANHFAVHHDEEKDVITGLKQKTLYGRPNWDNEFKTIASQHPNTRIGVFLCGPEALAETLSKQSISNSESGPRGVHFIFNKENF

[9] = target: NADPH oxidase 4 (Homo sapiens) (UniProt Q9NPH5); assay: compounds shifting NOX4 Amplex Red fluorescence – cell-based, HEK293-NOX4, tetracycline-induced, NOX inhibitor project, primary screen (AID 1160); details: HEK293-NOX4, Amplex Red H2O2 fluorescence, 45 min; higher = more signal, called active from +8 up or from −8 down
Chain of NADPH oxidase 4 (Homo sapiens) (Q9NPH5 whole entry, looked up): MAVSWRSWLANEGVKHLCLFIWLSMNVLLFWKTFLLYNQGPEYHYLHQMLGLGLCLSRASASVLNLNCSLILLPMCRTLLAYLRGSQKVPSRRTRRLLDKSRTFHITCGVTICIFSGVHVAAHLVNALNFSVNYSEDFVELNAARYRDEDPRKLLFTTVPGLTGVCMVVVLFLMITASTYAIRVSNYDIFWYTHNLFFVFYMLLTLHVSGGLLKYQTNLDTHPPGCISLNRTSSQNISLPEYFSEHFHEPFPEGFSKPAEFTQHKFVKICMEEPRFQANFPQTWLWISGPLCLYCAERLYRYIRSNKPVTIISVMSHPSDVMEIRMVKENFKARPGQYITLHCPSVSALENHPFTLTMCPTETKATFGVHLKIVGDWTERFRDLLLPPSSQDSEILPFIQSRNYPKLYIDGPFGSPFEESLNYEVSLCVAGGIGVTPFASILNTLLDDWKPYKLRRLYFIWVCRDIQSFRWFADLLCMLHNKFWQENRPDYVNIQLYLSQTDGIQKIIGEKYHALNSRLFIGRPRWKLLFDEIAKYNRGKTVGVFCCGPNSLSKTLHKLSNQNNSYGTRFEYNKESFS

[10] = target: NADPH oxidase 5 (Homo sapiens) (UniProt Q96PH1); assay: compounds shifting NOX5 Amplex Red fluorescence – cell-based, HEK293-NOX5, NOX inhibitor project, primary screen (AID 1161); details: HEK293-NOX5, ionomycin, 45 min, higher = more signal
Chain of NADPH oxidase 5 (Homo sapiens) (Q96PH1 whole entry, looked up): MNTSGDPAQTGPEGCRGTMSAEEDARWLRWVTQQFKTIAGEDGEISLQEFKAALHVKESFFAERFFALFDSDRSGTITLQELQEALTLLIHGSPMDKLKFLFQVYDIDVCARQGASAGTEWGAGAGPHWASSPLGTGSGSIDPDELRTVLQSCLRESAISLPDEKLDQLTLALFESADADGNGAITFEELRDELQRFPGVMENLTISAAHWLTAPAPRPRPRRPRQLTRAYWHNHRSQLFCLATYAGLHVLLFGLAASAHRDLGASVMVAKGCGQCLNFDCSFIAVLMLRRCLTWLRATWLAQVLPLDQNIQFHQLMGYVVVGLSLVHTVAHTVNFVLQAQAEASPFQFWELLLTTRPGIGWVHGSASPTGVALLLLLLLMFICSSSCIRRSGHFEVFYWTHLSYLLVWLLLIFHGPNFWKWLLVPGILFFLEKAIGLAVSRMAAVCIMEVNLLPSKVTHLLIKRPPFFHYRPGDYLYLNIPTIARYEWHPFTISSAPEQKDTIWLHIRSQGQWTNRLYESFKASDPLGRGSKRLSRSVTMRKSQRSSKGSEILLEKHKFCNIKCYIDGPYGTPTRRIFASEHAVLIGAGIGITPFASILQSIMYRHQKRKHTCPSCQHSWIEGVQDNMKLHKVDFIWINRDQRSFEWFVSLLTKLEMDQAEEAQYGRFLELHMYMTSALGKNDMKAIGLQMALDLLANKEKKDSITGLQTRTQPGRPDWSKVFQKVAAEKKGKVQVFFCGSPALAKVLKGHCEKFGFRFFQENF

[11] = compound effects on lung adenocarcinoma cell viability – A549, calcein-AM fluorescence, 48 h, basal, profiling panel (AID 1162); details: higher = more signal; note: test concentration not given here
[12] = compound effects on differentiated 3T3-L1 adipocyte viability – cell-based, 3T3-L1 adipocytes, calcein-AM fluorescence, 48 h, basal, profiling panel (AID 1163); details: 3T3-L1 adipocytes viability, higher = more signal; note: test concentration not given here
[13] = compound effects on hepatocellular carcinoma cell viability – HepG2, calcein-AM fluorescence, 48 h, basal, profiling panel (AID 1164); details: higher = more signal; note: test concentration not given here
[14] = compound effects on multiple myeloma cell viability – MM1S, calcein-AM fluorescence, 48 h, basal, profiling panel (AID 1165); details: higher = more signal;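 note: viability of MM1S multiple myeloma cells under basal unstimulated conditions; test concentration not given here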
[15] = calcein-AM signal in unstimulated myeloma cells – cell-based, calcein-AM fluorescence, 48 h, PK04 Diversity Set, profiling panel (AID 1166); details: RPMI8226 myeloma viability, higher = more signal;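 note: cells grown under basal conditions without added stimulus; test concentration not given here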
[16] = JC-1 mitochondrial signal, unstimulated HepG2 cells – cell-based, JC-1 fluorescence, 24 h, 100 nL compound, profiling panel (AID 1167); details: HepG2 mitochondrial potential, higher = more signal; note: test concentration not given here
[17] = JC-1 mitochondrial signal, unstimulated adipocytes – cell-based, JC-1 fluorescence, 3T3-L1 adipocytes, 24 h, 100 nL compound, profiling panel (AID 1168); details: JC-1 mitochondrial fluorescence, higher = more signal, called active from +8 up or from −8 down; note: test concentration not given here
[18] = JC-1 mitochondrial signal, unstimulated myeloma cells – cell-based, JC-1 fluorescence, RPMI8226, 24 h, 100 nL compound, profiling panel (AID 1169); details: JC-1 mitochondrial potential fluorescence, higher = more signal; note: test concentration not given here
[19] = JC-1 mitochondrial signal, unstimulated MM1S myeloma – cell-based, JC-1 fluorescence, 24 h, 100 nL compound, profiling panel (AID 1170); details: MM1S mitochondrial potential, higher = more signal; note: test concentration not given here
[20] = resazurin metabolic signal in A549 cells – cell-based, resazurin fluorescence, 24 h, PK04 Diversity Set, profiling panel (AID 1171); details: A549 viability, higher = more signal, called active from +8 up or from −8 down; note: test concentration not given here

| SMILES | z-score [1] | composite z-score [2] | z-score [3] | z-score [4] | z-score [5] | z-score [6] | z-score [7] | z-score [8] | z-score [9] | z-score [10] | z-score [11] | z-score [12] | z-score [13] | z-score [14] | z-score [15] | z-score [16] | z-score [17] | z-score [18] | z-score [19] | z-score [20] |
| --- | --- | --- | --- | --- | --- | --- | --- | --- | --- | --- | --- | --- | --- | --- | --- | --- | --- | --- | --- | --- |
| COC(=O)[C@@]1(Cc2ccc(OC)cc2)[C@H]2c3cc(C(=O)N(C)C)n(Cc4ccc(O)c(OC)c4)c3C[C@H]2CN1C(=O)c1ccccc1 | -0.583 (inactive) and -1.09 (inactive) | 0.0913 and 0.661 | 7.35 (inactive) and 6.71 (inactive) | 0.45 (inactive) and 1.11 (inactive) | 2.07 (inactive) and 1.63 (inactive) | 0.642 (inactive) and 1.38 (inactive) | 0.217 and 0.749 | -1.99 (inactive) and 0.285 (inactive) | -6.68 (inactive) and 1.16 (inactive) | -5.69 and -0.509 | -0.352 and 0.46 | 0.865 and 0.215 | -0.0117 and 0.763 | 0.0138 and -1.26 | -0.475 and -2.77 | 2.46 and 2.03 | -0.0971 (inactive) and 0.395 (inactive) | 0.178 and -0.792 | -0.74 and -1.95 | 1.06 (inactive) and -1.21 (inactive) |
| CON(C)C(=O)c1nnc2c3ccccc3n(S(=O)(=O)c3ccc(C)cc3)c2n1 | -0.162 (inactive) and 0.162 (inactive) | -0.262 and -0.368 | 1.21 (inactive) and 2.08 (inactive) | 0.0579 (inactive) and 0.454 (inactive) | -0.212 (inactive) and 0.184 (inactive) | -0.096 (inactive) and 0.149 (inactive) | -0.375 and 0.313 | 0.442 (inactive) and -1.24 (inactive) | 0.882 (inactive) and 0.0607 (inactive) | 0.436 and 0.278 | 0.318 and 1.25 | 0.495 and -0.447 | -1.33 and -0.298 | 0.14 and 0.0315 | 0.496 and -0.588 | -1.61 and -1.52 | -0.301 (inactive) and -0.0202 (inactive) | 0.218 and 0.4 | -0.436 and -0.72 | 0.617 (inactive) and -0.146 (inactive) |
| C[C@@H]1CC[C@H]2C(=O)N3[C@@H](CC[C@@H](C)[C@@H]3c3ccc(-c4ccco4)cc3)C(=O)N2[C@H]1c1ccc(-c2ccco2)cc1 | -0.581 (inactive) and 0.529 (inactive) | 0.0927 and 0.38 | 0.91 (inactive) and 0.469 (inactive) | -0.0315 (inactive) and -0.262 (inactive) | 0.0919 (inactive) and 1.71 (inactive) | -0.364 (inactive) and -0.853 (inactive) | -0.146 and -0.115 | 0.331 (inactive) and 0.931 (inactive) | -1.03 (inactive) and 0.685 (inactive) | -0.273 and -1.03 | -0.521 and 0.709 | 0.489 and 0.992 | -0.676 and -0.195 | -0.372 and -2.15 | -0.537 and -1.3 | -1.41 and -2.19 | -0.996 (inactive) and -0.779 (inactive) | 0.299 and -0.414 | 0.863 and 0.498 | -0.244 (inactive) and 1.43 (inactive) |
| C[C@@H](ON=C1[C@H]2CCn3c(=O)n(-c4ccccc4)c(=O)n3[C@H]2[C@H](O)[C@@H]2O[C@H]12)c1cn([C@H](CO)Cc2ccccc2)nn1 | 0.328 (inactive) | -0.049 | 0.508 (inactive) | 0.461 (inactive) | 0.373 (inactive) | 0.367 (inactive) | 0.164 | -0.622 (inactive) | -0.268 (inactive) | 0.259 | 0.158 | -0.002 | 0.567 | -0.463 | -0.259 | -0.998 | 0.31 (inactive) | -0.334 | -0.00977 | -0.847 (inactive) |
| CO[C@@H]1COC(=O)[C@H](Cc2ccccc2)NC(=O)CC=C[C@@H](C)[C@H](OC)COC(=O)[C@@H](C)NC(=O)CC=C[C@H]1C | -0.582 (inactive) and 0.887 (inactive) | -0.0536 and -0.425 | -0.712 (inactive) and -0.142 (inactive) | -0.999 (inactive) and -0.463 (inactive) | 0.932 (inactive) and 0.0469 (inactive) | -2.07 (inactive) and -1.44 (inactive) | 0.758 and 0.682 | 0.0254 (inactive) and -0.582 (inactive) | 0.859 (inactive) and 0.551 (inactive) | -0.106 and 0.66 | -0.0911 and -0.304 | 0.686 and -0.191 | 0.0488 and 1.09 | 0.144 and 0.329 | 0.173 and 1.12 | 0.999 and -0.15 | 0.67 (inactive) and 1.56 (inactive) | 0.645 and -0.266 | 0.452 and 0.623 | 0.632 (inactive) and 0.35 (inactive) |
| C[C@@H]1CC[C@H]2C(=O)O[C@H](CN=[N+]=[N-])CN2[C@H]1c1ccc(Br)cc1 | -1.87 (inactive) and -0.609 (inactive) | 0.0457 and -0.284 | -0.1 (inactive) and 2.08 (inactive) | 0.23 (inactive) and 1.03 (inactive) | 0.124 (inactive) and 0.564 (inactive) | -0.12 (inactive) and 0.491 (inactive) | -0.524 and -0.466 | 0.993 (inactive) and 0.995 (inactive) | -0.0537 (inactive) and -0.184 (inactive) | -0.124 and 0.779 | -2.47 and 0.677 | -0.805 and -0.0793 | -2.75 and -0.113 | -3.4 and -0.0115 | -3.07 and 0.163 | -2.47 and 0.365 | -0.136 (inactive) and 0.265 (inactive) | -0.867 and 0.0245 | -1.02 and 0.242 | -0.854 (inactive) and 0.459 (inactive) |
